{"source": "paper PMC5540273", "about": "(PLoS ONE, 2017);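 also: KINOMEscan kinase panel screen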", "data": [{"tested_on": "T1, p38-gamma", "T1 construct": "gene MAPK12", "settings": "concentration: 1 μM, replicates: in singlicate; n = 1", "units": {"%Inh": "%"}, "values": [{"compound": "CN(C)c1cc(-c2ccc3c(N)n[nH]c3c2)nc(N)n1", "note": "[GSK2219329]", "%Inh": 0}, {"compound": "COc1cccc(C2=C(N(C)c3ccccc3)C(=O)NC2=O)c1", "note": "[SB-334865]", "%Inh": 0}, {"compound": "COc1ccc(-c2coc3ccc(-c4nnc(SCc5cccc(C#N)c5)o4)cc23)cc1", "%Inh": 7}, {"compound": "Cc1c(Cn2c(C)nn3c(=O)cc(N4CCO[C@H](C)C4)nc23)cccc1C(F)(F)F", "note": "[GSK2373690]", "%Inh": 0}, {"compound": "C[C@@H]1CC[C@H](C(=O)NC2CCCCC2)CN1c1cc(-c2ccc3c(N)n[nH]c3c2)nc(N)n1", "note": "[GSK2291363]", "%Inh": 45}, {"compound": "COc1ccc(-n2cnc3c(N)ncnc32)cc1", "note": "[SKF-97236]", "%Inh": 12}, {"compound": "CCCC(=O)Nc1n[nH]c2ncc(-c3cccc4ccccc34)cc12", "note": "[SB-642057]", "%Inh": 39}, {"compound": "O=C(Nc1n[nH]c2nc(-c3ccccc3)c(Cl)cc12)C1CC1", "note": "[SB-734909]", "%Inh": 27}, {"compound": "Nc1nc(N)c2nc(-c3ccccc3)[nH]c2n1", "note": "[SKF-12778]", "%Inh": 0}, {"compound": "COC(=O)c1c(-c2ccccc2)c2cc(Br)ccc2c(=O)n1Cc1ccc(S(C)(=O)=O)cc1", "%Inh": 29}, {"compound": "FC(F)(F)c1ccc(-c2ncn(CCCN3CCOCC3)c2-c2ccncc2)cc1", "note": "[SB-217780]", "%Inh": 2}, {"compound": "COC(=O)c1c(-c2ccccc2)c2cc(C)ccc2c(=O)n1Cc1ccccc1", "%Inh": 0}, {"compound": "Cc1ccccc1COc1cc(-n2cnc3cc(Cl)ccc32)sc1C(N)=O", "note": "[GW813349]", "%Inh": 20}, {"compound": "Cc1cc(Nc2nc(-c3cccc(C)n3)nc3ccccc23)ccn1", "note": "[GW872411]", "%Inh": 0}, {"compound": "COc1cc2nccc(Nc3cccc(Oc4ccccc4)c3)c2cc1OC.Cl", "note": "[GW284543]", "%Inh": 0}, {"compound": "COc1cc2ncn(-c3cc(OCCCc4ccccc4)c(C(N)=O)s3)c2cc1OC", "note": "[GSK205189]", "%Inh": 0}, {"compound": "Cc1nc(N(C)[C@H]2CN(C(=O)CC#N)CC[C@H]2C)c2cc[nH]c2n1", "%Inh": 11}, {"compound": "Cc1nnc(-c2ccc(C)c(-c3ccc(C(=O)O)cc3)c2)o1", "note": "[GW608005]", "%Inh": 0}, {"compound": "COc1ccc(-c2cc3c(C)nc(N)nc3n([C@H]3CC[C@H](O)CC3)c2=O)cn1", "%Inh": 100}, {"compound": "Cc1nnc(-c2ccc3ncn(-c4ccc(S(C)=O)cc4)c3c2)o1", "note": "(stereo not shown)", "%Inh": 0}, {"compound": "CCC(=O)c1c(-c2ccccc2)c2cc(Cl)ccc2c(=O)n1Cc1cc(S(C)(=O)=O)n(CC(F)F)n1", "%Inh": 0}, {"compound": "CCC(=O)c1c(-c2ccccc2)c2cc(Cl)ccc2c(=O)n1Cc1cc(S(C)(=O)=O)n(CC(N)=O)n1", "%Inh": 7}]}]}
